High-throughput results: PubChem, National Center for Advancing Translational Sciences (NCATS)
Sfp inh = Sfp phosphopantetheinyl transferase inhibition. Biochemical Sfp PPTase activity, qHTS. Potency, µM, for inactives: largest response in the series, negative = inhibition, hits mostly inhibitors. Q9F4F7. hit rate 3.5% among 310,000. AID 1490;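 further: the enzyme is Sfp with the accession as filed and its product quenches rhodamine fluorescence; 0% = enzyme reaction without inhibitor and -100% = no enzyme wells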
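Step 1, compound plus 15 nM Sfp-PPTase, 15 min, room temperature. Step 2, add rhodamine-CoA (5 uM) and BHQ-2-YbbR (12.5 uM). Step 3, read 525/598 nm fluorescence at 0 and 30 min.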
HP1b chromo inh = inhibitors of HP1-beta chromodomain binding to methylated histone tails | P83916 | AlphaScreen HP1-beta / biotin-H3K9me3 peptide binding | Potency, µM (highest dose often 114 µM), inactives show at the highest dose activity change, negative = inhibition, hits mostly inhibitors | hit rate 0.56% among 390,000 | AID 540317; further: nearly all actives have a fitted effect of over 70% in size
Target sequence (P83916 whole entry, looked up): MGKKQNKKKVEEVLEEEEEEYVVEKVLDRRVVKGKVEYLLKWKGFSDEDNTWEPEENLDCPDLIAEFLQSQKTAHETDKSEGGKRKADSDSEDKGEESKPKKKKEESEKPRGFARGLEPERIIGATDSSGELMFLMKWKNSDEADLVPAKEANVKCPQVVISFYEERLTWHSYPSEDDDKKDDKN
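AlphaScreen: HP1-beta (50 nM) preformed 30 min with biotin-H3(1-18)K9me3 peptide (50 nM) in PBS pH 7.4, 0.01% Tween-20. Compound added for 30 min at RT, then streptavidin donor/nickel chelate acceptor beads (10 ug/mL) for 30 min.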
BAZ2B block = blocks human BAZ2B | Q9UIF8 | AlphaScreen BAZ2B-H3K14Ac peptide displacement | Potency, µM (doses to about 114 µM), for the others: top-dose activity change, negative = inhibition, actives largely listed as inhibitors | hit rate 4.4% among 360,000; further: on the % scale 0 is the no-effect control and ±100 the full control effect; nearly all actives have a fitted effect of over 60% in size
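BAZ2B 50 nM plus b-H3(5-23)K14Ac 50 nM, PBS pH 7.4/0.01% Tween-20, 30 min RT; compound added (max 110 uM), 30 min RT; streptavidin donor/Ni-chelate acceptor beads 10 ug/mL final, 20 min dark; AlphaScreen read.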
PLK1 PBD inh = blocks phosphopeptide binding to human PLK1 polo-box domain; Plk1 PBD binding of FITC phosphopeptide, fluorescence polarization; Potency, µM, without a hit: max response, negative = inhibition, usual class: inhibitors; hit rate 2.8% among 360,000; further: series mostly up to about 57 µM; on the % scale 0 is the no-effect control and ±100 the full control effect; nearly all actives have a fitted effect of over 65% in size
Target sequence (P53350 whole entry, looked up, the tested form may be a part): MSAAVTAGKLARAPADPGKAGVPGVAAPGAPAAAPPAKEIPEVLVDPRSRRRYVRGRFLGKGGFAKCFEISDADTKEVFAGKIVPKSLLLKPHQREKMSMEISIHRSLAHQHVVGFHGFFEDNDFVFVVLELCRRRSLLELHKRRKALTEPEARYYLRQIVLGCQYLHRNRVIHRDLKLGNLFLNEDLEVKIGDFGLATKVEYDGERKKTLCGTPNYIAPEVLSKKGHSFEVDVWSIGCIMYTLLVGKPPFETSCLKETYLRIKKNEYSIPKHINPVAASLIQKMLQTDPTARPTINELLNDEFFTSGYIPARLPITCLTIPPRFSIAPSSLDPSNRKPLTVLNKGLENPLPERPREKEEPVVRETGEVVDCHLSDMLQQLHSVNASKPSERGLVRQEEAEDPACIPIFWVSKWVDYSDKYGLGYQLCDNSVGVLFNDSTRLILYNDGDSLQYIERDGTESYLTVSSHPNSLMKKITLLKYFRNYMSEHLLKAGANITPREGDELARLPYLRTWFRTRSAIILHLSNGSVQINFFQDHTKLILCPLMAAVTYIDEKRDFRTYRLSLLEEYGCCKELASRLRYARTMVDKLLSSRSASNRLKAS
G9a inh = G9a (human) methyltransferase inhibition; Q96KQ7; G9a H3K9 monomethylation, AlphaScreen, 2 h; Potency, µM (top dose mostly 102 µM), without a hit: at the top dose activity, negative = inhibition, actives largely listed as inhibitors; hit rate 8.8% among 350,000; AID 504332; further: on the % scale 0 is the no-effect control and ±100 the full control effect; nearly all actives have a fitted effect of over 75% in size
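Enzyme 20 nM + cpd, 15 min RT; add b-H3K9 pep 500 nM / SAM 20 uM; 2 h RT; anti-H3K9me1 Ab 0.5 ug/mL + SA donor / anti-rabbit acceptor beads 20 ug/mL each, 10 min; AlphaScreen read.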
JMJD2A Tudor = inhibitors of human JMJD2A Tudor domain. O75164. AlphaScreen JMJD2A-Tudor / H3K4me3 peptide binding. Potency, µM (highest dose often 114 µM), inactives show top-dose activity change, negative = inhibition, most hits filed as inhibitors. hit rate 4.4% among 390,000; further: on the % scale 0 is the no-effect control and ±100 the full control effect; nearly all actives have a fitted effect of over 50% in size
* = called active by the depositor; u = inconclusive; x = not tested or not shown; ! = not confirmed by another sample; [ ] = dose if it differs, or a comment. Sampled rows, rich in hits. Any-hit rate of the full collection: about 12%. The call rests on the fitted dose curve; in most records, active means well fitted curve in the direction sought with a large enough effect; inconclusive means small, poorly fitted or top-dose-only effect, or another doubt; inactive means no such curve, though single readings can be large; an effect the other way counts as inactive or inconclusive. Potency means the concentration at half of the fitted maximal effect.

SMILES	Sfp inh	HP1b chromo inh	BAZ2B block	PLK1 PBD inh	G9a inh	JMJD2A Tudor
CC(=O)CCC(C)=O	x	36.2%	-0.8%	-9.9%	1.8%[0.501 µM]	-15.9%
COCC#CCN1CCCCC1c1cccnc1 (configuration not stated)	11.1%	x	x	x	x	x
O=C(Nc1ccc2c(c1)OCO2)c1cccn(Cc2ccc(F)cc2)c1=O	x	19.7%	u	x	u	-22.4%
O=C1C(I)=CC(=C(c2cc(I)c(O)c(I)c2)c2ccccc2C(=O)O)C=C1I	31.6µM*	x	x	x	u	x
O=C1NC(=O)C(=C/C=C/c2coc3ccc(Br)cc3c2=O)C(=O)N1	-14.3%	x	-34.4%	x	8.91µM*	x
O=C(c1ccccc1)N1CCC2(CC1)OCCO2	-4.5%	20.8%	0.6%	-8.4%	x	-5.8%
NC[C@@H]1O[C@H](O[C@H]2[C@@H](O)[C@H](O[C@@H]3[C@@H](O)[C@H](N)C[C@H](N)[C@H]3O[C@H]3O[C@H](CO)[C@@H](O)[C@H](O)[C@H]3N)O[C@@H]2CO)[C@H](N)[C@@H](O)[C@@H]1O	22.2%	x	2.8%	x	9.1%[59 µM]	x
COc1ccc2[nH]c(C)c(CCNCc3cc(OC)c(OC)c(OC)c3)c2c1	44.7µM*	u	79.4µM*	-5.0%	22.4µM*	2.82µM*
COc1ccc(-n2c(/C=C3\C(=O)Nc4ccccc43)nc3ccccc3c2=O)cc1	9.7%	-1.4%	2.3%	2.8%	-2.5%	1.4%
CC(=O)Nc1ccc(N=Cc2c(O)n(Cc3ccco3)c(=O)[nH]c2=O)cc1	-13.8%	37.0%	-27.4%	-14.3%	50.1µM*	-24.9%
CC1/C=C/C=C/CC/C=C/C=C/C=C/C=C/C(OC2OC(C)C(O)C(N)C2O)CC2O[C@](O)(CC(O)C(O)CCC(O)CC(O)CC(O)CC(=O)OC(C)C(C)C1O)CC(O)C2C(=O)O (some centres not stated)	-5.0%	x	x	x	-14.8%[2.33 µM]	x
CC1CC(C)C(=O)[C@H](C(O)CC2CC(=O)NC(=O)C2)C1 (some centres not stated)	21.2%	x	x	x	-29.9%[2.33 µM]	x
NCC1OC(O[C@H]2[C@H](O)[C@@H](OC3C(O)C(N)CC(N)C3OC3OC(CO)C(O)C(O)C3N)O[C@@H]2CO)C(N)C(O)C1O (some centres not stated)	x	x	x	x	5.97µM*	x
Cc1oc(-c2ccc(Cl)cc2)nc1CN1CCC(C(=O)NCCCN2CCN(c3cccc(Cl)c3)CC2)CC1	x	-11.6%	u	x	10µM*	u
S=C(Nc1ccccc1)Nc1cccc(Br)c1	-27.1%	19.2%	-10.7%	26.7µM*	-4.9%[59 µM]	-12.7%
CN1CCC(c2c[nH]c3ccc(O)cc23)CC1	20.6%	38.4%	x	-2.2%	12.6µM*!	-15.9%
CC1CN1P(=O)(Oc1ccc2ccccc2c1)N1CC1C (configuration not stated)	x	23.9%	x	3.5%	x	-14.6%
O=C(O)Cn1cc(/C=C2\C(=O)NC(=O)N(Cc3ccco3)C2=O)c2ccccc21	28.2µM*	-30.5%	70.8µM*	9.47µM*	15.8µM*	79.4µM*
O=C1C(=O)N(c2nccs2)C(c2ccccc2)/C1=C(\O)c1ccc2c(c1)OCCO2 (configuration not stated)	5.0%	x	u	x	0.8%[0.0925 µM]	x
O=c1c(/C=N/N2CCOCC2)c(O)n(-c2ccccc2)c(=S)n1-c1ccccc1	-22.9%	10.6%	u	-8.6%	50.1µM*	-11.8%
O=c1[nH]c(=O)n(-c2cccc3ccccc23)c(O)c1C=NCCCn1ccnc1	14.6%	30.0%	56.2µM*	-8.3%	-7.4%	-5.8%
Cc1cccc(NC(=O)N[C@@H]2N=C(c3ccccc3)c3ccccc3N(CC(=O)c3ccccc3C)C2=O)c1	11.9%	x	x	x	x	x
O=C1CCCCC1	x	49.5%	9.5%	-1.0%	15.0%[0.501 µM]	-6.9%
O=C(COc1ccccc1)N1CCN(C2CCCC2)CC1	-3.9%	-54.5%	-105.9%	2.8%	10µM*	7.94µM*
NC(=O)c1sc2nc3c(c(-c4cccs4)c2c1N)CCCC3	-16.5%	x	-26.1%	x	22.4µM*	x
SMILES	Sfp inh	HP1b chromo inh	BAZ2B block	PLK1 PBD inh	G9a inh	JMJD2A Tudor
Cc1ccccc1-n1c(O)c(/C=N/N2CCOCC2)c(=O)[nH]c1=S	-25.8%	18.2%	u	2.7%	u	-29.1%
C[C@]12N[C@@H](Cc3ccccc31)c1ccccc12	-2.1%	x	x	x	15.9%[21.5 µM]	x
C=CCc1c(C)[nH]c(=S)c(C#N)c1C	10µM*	41.3%	-35.9%	23.8µM*	1.12µM*	5.01µM*
COc1ccc(CCNC(=O)CCn2c(=O)c3ccccc3n(Cc3ccc(Cl)cc3)c2=O)cc1OC	x	57.5%	8.5%	x	4.6%[59 µM]	1.4%
Cc1ccc(-n2nc(C)c3c2OC(N)=C(C#N)C3c2cccs2)cc1 (configuration not stated)	5.7%	36.5%	35.5µM*	-0.1%	35.5µM*	-1.4%
O=c1c2ccccc2cnn1Cc1n[nH]c(=S)n1C1CC2CCC1C2 (configuration not stated)	0.6%	19.3%	-8.5%	-15.4%	-132.0%[59 µM]	3.16µM*
Cc1noc(C)c1C(=O)N1CCC2(CCCN(CC(C)C)C2)CC1	4.0%	x	x	x	7.0%[12.7 µM]	x
CCCN(CCC)CCc1ccc(O)c(O)c1	-23.7%	x	x	x	20µM*!	x
O=C(N/N=C/c1c(O)n(Cc2ccco2)c(=O)[nH]c1=O)c1ccccc1O	17.2%	7.5%	u	0.0%	u	79.4µM*
O=C(NCc1ccco1)C(c1ccco1)N(C(=O)Cn1nnc2ccccc21)c1ccc2c(c1)CCC2 (configuration not stated)	x	u	x	-2.9%	x	u
Fc1ccc(CN2CCN(c3ccc(Cl)cc3)CC2)cc1	4.0%	15.4%	-16.5%	-12.0%	-32.5%	-23.4%
CN1CCCN(C(=O)COc2ccccc2)CC1	13.6%	31.5%	-2.4%	2.9%	x	12.1%
C=C1CCN([C@@H](Cc2ccccc2)C(=O)Nc2ccc(OC)cc2)S(=O)(=O)c2ccccc21	x	16.5%	x	u	x	-35.2%
O=C(O)C1=CCCN(CCOC(c2ccc(C(F)(F)F)cc2)c2ccc(C(F)(F)F)cc2)C1	-22.5%	x	x	x	x	x
Cc1cccc(N2C(=O)/C(=C/c3ccc(N4CCN(C)CC4)o3)C(=O)NC2=S)c1C	63.1µM*	-32.3%	-63.4%	75.3%	44.7µM*	u
COc1cc2c(cc1OC)-c1c(OC)c(OC)cc3c1[C@H](C2)[N+](C)(C)CC3	-0.1%	-5.6%	-30.4%	-3.4%	14.1µM*	u
COc1cc(CN2CCc3nc(N4CCN(c5ccccc5F)CC4)ncc3C2)ccc1OC(C)C	x	18.9%	u	x	-13.5%[59 µM]	-21.9%
Cc1noc(C(=O)Nc2sc3c(c2C#N)CCC3)c1Cl	-24.8%	-3.6%	-33.6%	23.8µM*	44.7µM*	-28.3%
CCC(C)C1NC(=O)C(C(C)=O)=C1O (configuration not stated)	-4.0%	44.3%	50.1µM*	-0.4%	13.6%[12.7 µM]	-23.1%
